# Results filed as inconclusive are left out. Activity calls are given as the source filed them. Unless noted, calls come from the whole dose curve; as a rule, active = well fitted curve in the direction sought with a large enough effect; inconclusive = small, poorly fitted or top-dose-only effect, or another doubt; inactive = no such curve, though single readings can be large; an effect the other way counts as inactive or inconclusive.
# Legend:
# [1] = target: Alpha-galactosidase A (Homo sapiens) (UniProt P06280); test: Counterscreen for Glucocerebrosidase Inhibitors: qHTS Assay for Human alpha-Galactosidase at pH 4.5 (AID 992); note: 0% is about no effect
# Summary of the method: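 Quantitative HTS: compounds tested from 0.7 nM up to 77 uM against 2 nM enzyme with 80 uM 4-MU alpha-D-galactopyranoside. The 20 min room-temperature reaction is stopped with 1M NaOH/1M glycine, pH 10.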
# [2] = target: alpha-glucosidase (Oryza sativa, rice) (UniProt Q653V4); test: Counterscreen for Glucocerebrosidase Inhibitors: qHTS Assay for Rice alpha-Glucosidase at pH 5.0 (AID 997);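 note: 0% = full activity with enzyme and -100% = basal without enzyme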
# Summary of the method: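 Rice alpha-glucosidase (4 nM final) with 400 uM 4-methylumbelliferyl-alpha-D-glucopyranoside in citrate buffer pH 5.0, 20 min at room temperature, stopped at pH 10; fluorescence 365/440 nm, compounds 0.7 nM–77 uM, AC50 from Hill fits.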
# [3] = Validation of Assay for Modulators of Lamin A Splicing (AID 1459; active = well fitted curve in the direction sought with a large enough effect in the signal ratio; the % refers to the signal ratio;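 note: cells exposed to compound for two days before reading; 0% is about no effect; ratio rise marks activators and ratio drop marks inhibitors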)
# Summary of the method: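 Splicing correction is reported by an EGFP-containing lamin A minigene in stably transfected S3 HeLa cells, while DsRed2 controls for viability and nonspecific signal. Cells are exposed to compounds for 48 hrs before the GFP over RFP ratio is taken.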
# [4] = target: DNA repair nuclease/redox regulator APEX1 (Homo sapiens) (UniProt P27695); test: qHTS Validation Assay for Inhibitors of the Human Apurinic/apyrimidinic Endonuclease 1 (APE1) (AID 1705; note: potency is the fitted concentration of half-maximal effect;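 for activity change, negative = inhibition: TAMRA fluorescence gain over two minutes as APE1 cuts a quenched THF abasic duplex; % is set by controls: 0 for no effect and ±100 for the full control effect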)
# Summary of the method: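 Endonuclease activity of human APE1 is followed as dequenching when the enzyme incises a tetrahydrofuran abasic site in a short duplex labelled 5'-TAMRA/3'-BHQ-2 (50 nM final), after 15 min enzyme–compound preincubation at room temperature.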
# [5] = Counterscreen for APE1 Inhibitors: Fluorescent Dye Displacement Validation Assay (AID 1707);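 note: plate controls were ThO with dsDNA and no compound for no effect and ThO without dsDNA for full effect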
# Summary of the method: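 Compounds are scored by their ability to displace Thiazole Orange (250 nM) from a 50 nM TAMRA-tagged duplex bearing a tetrahydrofuran abasic site. Buffer is 50 mM Tris-HCl pH7.5, 50mM NaCl, 2 mM MgCl2, 0.01% Tween-20.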
# [6] = qHTS for differential inhibitors of proliferation of Plasmodium falciparum line 7G8 (AID 1815);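 note: parasite growth measured after three days of incubation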; note: potency is the fitted concentration of half-maximal effect;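 for activity change, negative = inhibition: plate controls were vehicle wells for no effect and reference inhibitor wells for full effect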
# [7] = qHTS for differential inhibitors of proliferation of Plasmodium falciparum line 3D7 (AID 1876); note: potency is the fitted concentration of half-maximal effect
# [8] = qHTS for differential inhibitors of proliferation of Plasmodium falciparum line D10 (AID 1877);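 note: parasites grown with compound for 72 h before DNA staining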; note: potency is the fitted concentration of half-maximal effect;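 for activity change, negative = inhibition: plate controls were vehicle wells for no effect and reference inhibitor wells for full effect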
# [9] = qHTS for differential inhibitors of proliferation of Plasmodium falciparum line Dd2 (AID 1882); details: Potency: Plasmodium falciparum Dd2 proliferation inhibition;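 note: plate controls were DMSO vehicle for no effect and 0.29 µM artemisinin for full effect; nearly all actives have a fitted effect of over 65% in size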
# Summary of the method: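 Dd2-infected erythrocytes (0.3% parasitemia, 2.5% hematocrit final) incubated with compound 72 h at 37 C, 5% CO2; lysed with saponin/Triton buffer containing SYBR Green I, incubated overnight in the dark, then read by fluorescence (485/535 nm). Normalized to 0.29 uM artemisinin and DMSO.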
# [10] = qHTS for differential inhibitors of proliferation of Plasmodium falciparum line HB3 (AID 1886); details: Potency: Plasmodium falciparum HB3 proliferation inhibition;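 note: parasites grown with compound for 72 h before SYBR Green readout; plate controls were vehicle for no effect and reference inhibitor for full effect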
# [11] = qHTS Assay for Modulators of Human Peripheral Myelin Protein 22 (PMP22) Expression/Activity (AID 1967; active = well fitted curve in the direction sought with a large enough effect in the signal ratio; the % refers to the signal ratio;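 note: 0% = untreated cells and 100% end not stated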)
# Summary of the method: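 Quantitative HTS in a mouse Schwann cell line expressing dual click beetle luciferases: Pmp22 promoter (green) and control EF-alpha promoter (red). After 24h treatment, corrected green/red signal ratio gave %Activity relative to untreated cells.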
# [12] = qHTS Assay for Lipid Storage Modulators (AID 1519; calls by dose curve; for activity change, negative = inhibition: % is set by controls: 0 for no effect and ±100 for the full control effect); details: Drosophila S3 cells, BODIPY lipid droplet/cell ratio, laser cytometry, cells loaded with oleic acid
# Summary of the method: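 Cells seeded at 5,000 per well were treated with compounds over a concentration series and loaded with oleic acid (400 uM, as added). Lipid droplet fluorescence (488 nm excitation, 500-530 nm channel) was read by laser-scanning cytometry and normalized to 20 uM Triacsin C.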
# [13] = target: Endonuclease 4 (Escherichia coli (strain K12)) (UniProt P0A6C1); test: Counterscreen for APE1 Inhibitors: qHTS Validation Assay for Inhibitors of Endonuclease IV (AID 1708); note: % is set by controls: 0 for no effect and ±100 for the full control effect
# Summary of the method: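 Concentration-response counterscreen run identically to the APE1 assay: 15 min room-temperature preincubation of 2 nM enzyme with compound, reaction started with 50 nM quenched abasic DNA, progress taken from kinetic fluorescence.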
# [14] = qHTS for differential inhibitors of proliferation of Plasmodium falciparum line GB4 (AID 1816); details: Potency: Plasmodium falciparum GB4 proliferation inhibition;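 note: parasite growth measured after 72 h incubation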; note: potency is the fitted concentration of half-maximal effect;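 for activity change, negative = inhibition: 0% = vehicle DMSO and -100% = reference inhibitor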
# [15] = qHTS for differential inhibitors of proliferation of Plasmodium falciparum line W2 (AID 1883); details: Potency: Plasmodium falciparum W2 proliferation inhibition;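 note: parasites grown with compound for 72 h before lysis and staining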; note: potency is the fitted concentration of half-maximal effect;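 for activity change, negative = inhibition: 0% = vehicle wells and -100% = control inhibitor wells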
# [16] = measured here: cell count channel max response
# [17] = measured here: lipid channel max response
# Chain of DNA repair nuclease/redox regulator APEX1 (Homo sapiens) (P27695 whole entry, looked up): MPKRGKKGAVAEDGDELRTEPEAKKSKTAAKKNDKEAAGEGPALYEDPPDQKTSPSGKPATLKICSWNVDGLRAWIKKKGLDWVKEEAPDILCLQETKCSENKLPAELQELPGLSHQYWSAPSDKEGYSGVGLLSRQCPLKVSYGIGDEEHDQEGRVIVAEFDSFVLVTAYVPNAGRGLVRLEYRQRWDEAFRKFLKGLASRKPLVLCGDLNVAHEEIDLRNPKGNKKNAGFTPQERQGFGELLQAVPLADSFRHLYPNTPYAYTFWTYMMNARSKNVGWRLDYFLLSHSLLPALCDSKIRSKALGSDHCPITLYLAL
# Chain of Alpha-galactosidase A (Homo sapiens) (P06280 whole entry, looked up): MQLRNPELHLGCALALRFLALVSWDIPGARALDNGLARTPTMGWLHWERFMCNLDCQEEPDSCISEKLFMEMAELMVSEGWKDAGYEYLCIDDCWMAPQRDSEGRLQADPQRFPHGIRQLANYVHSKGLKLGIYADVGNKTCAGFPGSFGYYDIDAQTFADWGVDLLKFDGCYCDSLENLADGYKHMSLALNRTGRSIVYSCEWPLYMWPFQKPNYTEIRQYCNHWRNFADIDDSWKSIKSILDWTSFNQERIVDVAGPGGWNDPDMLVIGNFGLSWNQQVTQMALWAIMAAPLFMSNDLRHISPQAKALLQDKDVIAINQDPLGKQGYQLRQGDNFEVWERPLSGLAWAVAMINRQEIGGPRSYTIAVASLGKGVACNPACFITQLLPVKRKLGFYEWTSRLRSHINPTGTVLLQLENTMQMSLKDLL
structure (smiles),measurement,setting,value
Nc1cc(Cl)c(NC2=NCCN2)c(Cl)c1,outcome,[1],inactive
same,outcome,[2],inactive
same,outcome,[3],inactive
same,Potency,[4],inactive
same,outcome,[5],inactive
same,Potency,[6],inactive
same,Potency,[7],inactive
same,Potency,[8],inactive
same,Potency,[9],inactive
same,Potency,[10],inactive
same,outcome,[11],inactive
CC(C)(Oc1ccc(Cl)cc1)C(=O)O,"activity change, negative = inhibition",[12]; at 25.7 µM (top of the series),-1.74% (inactive)
same,max response,[12]; [16],1.11%
same,max response,[12]; [17],-1.85%
O=C(OCC(O)CO)c1ccccc1Nc1ccnc2cc(Cl)ccc12 (stereo unspecified),"activity change, negative = inhibition",[12]; at 57.5 µM (top of the series),0.748% (inactive)
same,max response,[12]; [16],5.57%
same,max response,[12]; [17],7.83%
CCCn1c(=O)[nH]c(=O)c2[nH]cnc21,outcome,[1],inactive
same,outcome,[2],inactive
same,outcome,[3],inactive
same,"activity change, negative = inhibition",[12]; at 57.5 µM (top of the series),-0.904% (inactive)
same,max response,[12]; [16],29.5%
same,max response,[12]; [17],25.8%
same,Potency,[4],inactive
same,outcome,[5],inactive
same,outcome,[13],inactive
same,Potency,[6],inactive
same,Potency,[14],inactive
same,Potency,[7],inactive
same,Potency,[8],inactive
same,Potency,[9],inactive
same,Potency,[15],inactive
same,Potency,[10],inactive
same,outcome,[11],inactive
COc1cc(OC)cc(OC)c1,"activity change, negative = inhibition",[12]; at 57.5 µM (top of the series),0.768% (inactive)
same,max response,[12]; [16],-0.306%
same,max response,[12]; [17],3%
CCn1cc(C(=O)O)c(=O)c2cnc(N3CCCC3)nc21,"activity change, negative = inhibition",[12]; at 25.7 µM (top of the series),-3.05% (inactive)
same,max response,[12]; [16],-11.9%
same,max response,[12]; [17],-16.2%
CC(C)N=C(N)/N=C(\N)Nc1ccc(Cl)cc1,"activity change, negative = inhibition",[12]; at 25.7 µM (top of the series),-2.29% (inactive)
same,max response,[12]; [16],-10.3%
same,max response,[12]; [17],-11.8%
CC(C)(CO)[C@@H](O)C(=O)NCCCO,"activity change, negative = inhibition",[12]; at 57.5 µM (top of the series),2.51% (inactive)
same,max response,[12]; [16],21.8%
same,max response,[12]; [17],22.3%
CN=C(NC#N)NCCSCc1csc(N=C(N)N)n1,"activity change, negative = inhibition",[12]; at 57.5 µM (top of the series),3.24% (inactive)
same,max response,[12]; [16],-6.42%
same,max response,[12]; [17],-3.26%
CCCCOc1ccc(C(=O)CCN2CCCCC2)cc1,"activity change, negative = inhibition",[12]; at 57.5 µM (top of the series),-7.63% (inactive)
same,max response,[12]; [16],0.252%
same,max response,[12]; [17],0.832%
c1ccc(-c2ccc(C(c3ccccc3)n3ccnc3)cc2)cc1 (stereo unspecified),"activity change, negative = inhibition",[12]; at 57.5 µM (top of the series),13.6% (inactive)
same,max response,[12]; [16],10.1%
same,max response,[12]; [17],27.7%
CC(C)(C(=O)c1cccnc1)c1cccnc1,"activity change, negative = inhibition",[12]; at 25.7 µM (top of the series),-6.04% (inactive)
same,max response,[12]; [16],-12.6%
same,max response,[12]; [17],-17.9%
CN1C2CCC1CC(OC(=O)c1c[nH]c3ccccc13)C2 (stereo unspecified),outcome,[3],inactive
same,"activity change, negative = inhibition",[12]; at 57.5 µM (top of the series),1.19% (inactive)
same,max response,[12]; [16],10.2%
same,max response,[12]; [17],11.1%
same,Potency,[4],39.8 µM (active)
same,outcome,[5],inactive
same,outcome,[13],inactive
same,Potency,[6],7.08 µM (active)
same,Potency,[14],11.2 µM (active)
same,Potency,[7],10 µM (active)
same,Potency,[8],11.2 µM (active)
same,Potency,[15],8.91 µM (active)
same,outcome,[11],inactive
